From PubChem BioAssay
Results with a measured potency or affinity are listed apart. Values without a mark were called inactive.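 Rule for the calls: active = a fitted half-maximal concentration no higher than twice the top valid tested dose, with signal falling as cells die; inconclusive = flat curve between -70% and -30%, or poor fit; inactive = the rest, including signal rising instead of falling.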

Assay: viability loss in HeLa cells – cell-based, ATP luminescence, cherry-pick samples, cytotoxicity control, dose response (AID 687004);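 note: 0% = neutral control median and -100% = staurosporine 10 µM control median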
Conditions: ATP luminescence (CellTiter-Glo), 48 h; series mostly up to 26 µM; activity change, negative = cytotoxicity: at the top concentration

Row | Compound | activity change, negative = cytotoxicity
1 | Cc1cc(C(=O)Nc2ccc3c(c2)C(=O)N(C)[C@H]2CC[C@@H](CC(=O)N[C@@H](C)c4ccccc4)O[C@H]2CO3)no1 | 29.2% [at 23.5 µM]
2 | C[C@@H]1CN([C@@H](C)CO)C(=O)Cc2cc(NC(=O)Nc3cccc4ccccc34)ccc2O[C@@H]1CN(C)Cc1ccc(C(=O)O)cc1 | 6.05%
3 | CO[C@@H]1CN(C)C(=O)c2cc(NC(=O)Nc3cccc(F)c3)ccc2OC[C@H](C)N(C)C[C@@H]1C | 1.12%
4 | COCCNC(=O)C[C@@H]1C[C@H]2c3cc(NC(=O)C4CCC4)ccc3O[C@H]2[C@@H](CO)O1 | 10.1%
5 | O=C(NC[C@H]1[C@@H](c2ccccc2)[C@@H](CO)N1C(=O)C1CCC1)NC1CCCC1 | 0.183%
6 | CCc1ccc(NC(=O)C2NC(=O)CC2c2ccccc2)cc1 (stereo unspecified) | 8.22% [at 42 µM]
7 | C[C@H]1CN([C@@H](C)CO)C(=O)Cc2cc(NC(=O)C3CC3)ccc2O[C@H]1CN(C)Cc1ccc(-c2ccccc2)cc1 | -3.64% [at 23.5 µM]
8 | CN1[C@@H]2c3ccc(-c4cccnc4)c(=O)n3C[C@@H]2[C@@H](CO)[C@@H]1C(=O)N1CCc2ccccc2C1 | -3.03%
9 | Cc1noc(C)c1NC(=O)N(C)C[C@H]1Oc2ccc(NS(=O)(=O)c3cn(C)cn3)cc2CC(=O)N([C@H](C)CO)C[C@H]1C | 4.84% [at 23.5 µM]
10 | COc1ccccc1-c1ccc2c(c1)O[C@@H](CN(C)C(=O)c1cccnc1)[C@H](C)CN([C@@H](C)CO)S2(=O)=O | 7.37%
11 | C[C@@H]1CN([C@@H](C)CO)C(=O)c2cc(NC(=O)Nc3ccc4c(c3)OCO4)ccc2O[C@H]1CN(C)Cc1ccc(Oc2ccccc2)cc1 | -6.71% [at 23.5 µM]
